# Experimental data published in PubChem BioAssay AID623877 (Johns Hopkins Ion Channel Center, 2012).
# In all, about 340,000 compounds went through this assay and about 1,000 (0.29%) were called active.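 How the source made its calls: active means fluorescence-ratio B-score plate-corrected deviation score at least 3 library SD below zero, with starting fluorescence score within 5 deviations; inactive means the rest.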 This excerpt belongs to a sample that is enriched for actives.
# Target: Anoctamin-1 (Mus musculus) (UniProt Q8BHY3)
# Sequence (Q8BHY3 whole entry, looked up): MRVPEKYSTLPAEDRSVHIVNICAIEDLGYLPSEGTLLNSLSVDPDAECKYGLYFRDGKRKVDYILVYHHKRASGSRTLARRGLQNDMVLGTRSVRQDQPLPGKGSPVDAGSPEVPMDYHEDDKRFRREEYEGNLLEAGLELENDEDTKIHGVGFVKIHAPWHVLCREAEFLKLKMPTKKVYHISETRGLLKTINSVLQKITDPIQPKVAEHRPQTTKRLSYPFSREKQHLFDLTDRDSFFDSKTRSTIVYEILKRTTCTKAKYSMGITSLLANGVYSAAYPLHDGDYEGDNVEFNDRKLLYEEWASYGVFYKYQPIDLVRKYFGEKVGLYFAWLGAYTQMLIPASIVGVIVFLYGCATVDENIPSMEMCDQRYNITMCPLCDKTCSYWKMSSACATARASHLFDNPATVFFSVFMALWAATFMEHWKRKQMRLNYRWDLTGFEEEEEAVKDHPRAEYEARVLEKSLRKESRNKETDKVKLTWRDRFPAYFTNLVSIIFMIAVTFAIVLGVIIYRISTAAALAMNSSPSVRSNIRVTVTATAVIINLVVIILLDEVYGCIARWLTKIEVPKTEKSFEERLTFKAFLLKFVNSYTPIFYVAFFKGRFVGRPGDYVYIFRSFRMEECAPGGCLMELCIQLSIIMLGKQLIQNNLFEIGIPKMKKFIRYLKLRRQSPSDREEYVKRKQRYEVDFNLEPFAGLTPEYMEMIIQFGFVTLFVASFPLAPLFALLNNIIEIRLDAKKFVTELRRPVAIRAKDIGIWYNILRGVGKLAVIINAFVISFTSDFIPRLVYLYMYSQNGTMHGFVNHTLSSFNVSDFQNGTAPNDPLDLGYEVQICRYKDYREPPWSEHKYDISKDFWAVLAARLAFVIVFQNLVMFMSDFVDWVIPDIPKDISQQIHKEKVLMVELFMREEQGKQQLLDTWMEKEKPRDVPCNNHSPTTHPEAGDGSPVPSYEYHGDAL
# Test: TMEM16A chloride channel activators or potentiators, primary screen, cell-based, HTS (AID 623877);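 on B-score: channel opened by trigger with iodide after compound preincubation; score built on the fluorescence ratio of max minus min over baseline; more negative score means more quench and so TMEM16A activation or potentiation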
# Conditions: HEK293 TMEM16A/YFP-H148Q/I152L, iodide quench fluorescence, at 10 µM; hits give low values
row,Compound,B-score
1,CC(C)(C)Nc1nc(-c2ccccn2)nc2ccccc12,inactive
2,COc1ccc(CNC(=O)c2nnn(CC(=O)Nc3cc(C)cc(C)c3)c2N)cc1,inactive
3,C=CCC[C@H](Cc1ccc(F)cc1)C(=O)OC[C@H](C)NC(=O)[C@H](CC=C)CC(=O)N(CCO)Cc1ccccc1,inactive
4,Cc1cc(C)cc(NC(=O)CN2C(=O)c3ccccc3C2=O)c1,inactive
5,Cc1c(C(=O)NNC(=O)c2ccncc2)oc2ccccc12,inactive
6,COc1cc(NC(=O)c2ccccc2)c(OC)cc1NC(=O)Cc1ccccc1,inactive
7,CCN(CC)CCOc1ccc2c(c1)C(=NNC(=O)c1ccccn1)c1cc(OCCN(CC)CC)ccc1-2,inactive
8,CC(C)[C@H](NC(=O)OCc1ccccc1)C(=O)OCc1ccccc1,inactive
9,CCN1CCN(C(=O)C2CCCN(S(=O)(=O)c3ccc(OC)c(OC)c3)C2)CC1 (stereo not given),inactive
10,Cn1nccc1NS(=O)(=O)c1ccc(F)cc1,inactive
11,O=C(c1ccc(Cl)c(S(=O)(=O)N2CCCCCC2)c1)N1CCN(c2ccc(O)cc2)CC1,-41.2 (active)
12,NC(=O)c1ccc(NC(=O)COC(=O)c2c3c(nc4ccccc24)/C(=C\c2ccc4c(c2)OCO4)CCC3)cc1,-6.02 (active)
13,C#CCOCCOCCOCCNc1nc(N2CCN(C(=O)CCCCCCCCCCNC(=O)[C@H](CCCCN)n3cc(C)nn3)CC2)nc(N2CCN(C(=O)CCCCCCCCCCNC(=O)[C@H](CO)n3cc(CCCSC)nn3)CC2)n1,-13.2 (active)
14,COc1ccc(-c2cc(C(=O)N3CCN(c4ccc(F)cc4)CC3)no2)cc1,inactive
15,Cc1cccc(NC(=S)Nc2ccc(Cl)c(Cl)c2)c1,inactive
16,COc1ccc(NC(=O)CSc2nc(NS(=O)(=O)c3ccc(C)cc3)cc(=O)[nH]2)cc1,inactive
17,CCOC(=O)c1c(/N=C/C2C(=O)CC(C)(C)CC2=O)sc(C)c1C,inactive
18,NC(=O)C1CCN(C(=O)c2cn(-c3ccccc3)nc2-c2cccnc2)CC1,inactive
19,Cc1ccc(S(=O)(=O)N2CCOCC2)cc1C(=O)Nc1ccccc1N1CCCC1,inactive
20,Cc1cc(C)n2nc(C(=O)NC(C)(C)C)nc2n1,-4.58 (active)
21,Oc1cc2c(cc1O)CN(C(=S)NCCc1ccc(Cl)cc1)CCC2,inactive
22,CCNC(=O)NC(=O)C(C)OC(=O)c1cc(S(=O)(=O)N2CCCCCC2)ccc1OC (stereo not given),inactive
23,COc1ccc(OC)c(NC(=O)CSc2nc(N)c(-c3ccccc3)c(=O)[nH]2)c1,inactive
24,COc1ccc(-n2c(SCC(=O)NCc3cccs3)nnc2-c2ccoc2C)cc1,inactive
25,CSc1nc2sc3c(c2c(=O)[nH]1)CCc1ccccc1-3,inactive
26,CC(C)N(Cc1ccccc1)C(=S)Nc1ccc(OC(F)F)cc1,inactive
27,CC(C)NC(=O)NC(=O)CSc1nnc(-c2ccccc2F)n1N,inactive

row,Compound,B-score
1,Nc1ccc2[nH]c(=S)sc2c1,inactive
2,O=C(Nc1cccc(Cl)c1)C1CCCN(c2cnccn2)C1 (stereo not given),inactive
3,NC(=O)N1CCCC1C(=O)Nc1ccc(Cl)c(Cl)c1 (stereo not given),inactive
4,C#CCOCCOCCOCCNc1nc(N2CCN(C(=O)[C@H](C(C)C)n3cc(CCO)nn3)CC2)nc(N2CCN(C(=O)[C@H]([C@@H](C)CC)n3cc(CCCN=C(N)N)nn3)CC2)n1,inactive
5,O=C1c2ccccc2S(=O)(=O)c2cc(N3CCN(c4ccccn4)CC3)ccc21,-5.73 (active)
6,O=C(CN1CCN(Cc2ccc(F)cc2Cl)C1=O)NCc1cccs1,inactive
7,Cc1ccc2c(c1)-c1c(ssc1=S)C(C)(C)N2C(=O)CN1C(=O)c2ccccc2C1=O,inactive
8,O=C(NCc1ccco1)C1CCCN(S(=O)(=O)c2cnc[nH]2)C1 (stereo not given),-16.8 (active)
9,CC1=CC(=NNS(=O)(=O)c2ccc([N+](=O)[O-])cc2)CC(C)(C)C1,inactive
10,Cc1ccccc1-n1c(SCC(=O)NCc2cccs2)nnc1-c1ccncc1,-9.87 (active)
11,NS(=O)(=O)c1ccc(N=Cc2ccc(Br)s2)cc1,inactive
12,O=C(COC(=O)c1ccncc1)Nc1ccc2c(c1)OCO2,inactive
13,Cc1cnc(CN(C)C(=O)CC2C(=O)NCCN2Cc2cccc(F)c2F)[nH]1 (stereo not given),inactive
14,Nn1c(SCC(=O)NC2CCCC2)nnc1-c1ccccc1F,-15.8 (active)
15,O=C(O)C1CCN(C(=O)c2cc(F)cc3c2OCOC3)CC1,inactive
16,Cc1cc(=O)[nH]c(SCC(=O)Nc2ccc(Br)cc2)n1,inactive
17,Cc1ccc(CSCC(=O)N(C)CC(=O)Nc2ccc(C)cc2)cc1,inactive
18,O=c1oc2ccccc2c(=O)c2ccccc12,inactive
19,COc1ccc(Cn2c(=O)cc(C)[nH]c2=S)cc1,inactive
20,CC(=O)Nc1ccc(C(=O)Nc2cc(S(=O)(=O)N3CCOCC3)ccc2N2CCOCC2)cc1,inactive
21,FC(F)(F)c1cccc(NC(=S)Nc2cccc(Cl)c2)c1,-5.69 (active)
22,Cc1ccc(NC(=O)CSc2nc(CSc3ccc(C)cc3)cc(=O)[nH]2)cc1,-12.6 (active)
23,CCOC(=O)c1cc(NC(=O)c2ccc(Cl)cc2)c(=O)oc1-c1ccccc1,inactive
24,CN(CCN1CCOCC1)Cc1nc(-c2ccc3c(c2)OCO3)no1,-6.61 (active)
25,N#CCC(=O)N/N=C/c1ccc(SCC(=O)Nc2ccccc2)o1,inactive
26,CCCC(C)n1[nH]c(=O)c2c(C)cc(C)nc21 (stereo not given),inactive
27,O=C(C(Cl)Cl)N1CCN(c2ccccn2)CC1,inactive

row,Compound,B-score
1,O=C(CN1CCN(c2ccccc2O)CC1)NC(=O)NCc1ccccc1,inactive
2,Nc1nnc(SCC(=O)NC2CCCc3ccccc32)s1 (stereo not given),-16.7 (active)
3,CCCCN1CCNC1=S,inactive
4,CCn1cc(CNC(=O)c2cc([N+](=O)[O-])c(C)c([N+](=O)[O-])c2)cn1,inactive
5,CN(C)S(=O)(=O)c1ccc(N2CCCC2)c(C(=O)NCc2ccccc2)c1,inactive
6,CCOc1ccc(N(CC(=O)NC2CCCCCC2)S(=O)(=O)c2c(C)[nH]c(=O)[nH]c2=O)cc1,inactive
7,C#CCOCCOCCOCCNc1nc(N2CCN(C(=O)CCCCCCCCCCNC(=O)[C@H]([C@@H](C)CC)n3cc(CCCCN=C(N)N)nn3)CC2)nc(N2CCN(C(=O)CCCCCCCCCCNC(=O)[C@H](CO)n3cc(CCCSC)nn3)CC2)n1,-27.8 (active)
8,CC(C)N(Cc1ccccc1)C(=O)COC(=O)c1cnccn1,inactive
9,C=CCOc1cccc(C2C(C(=O)c3ccc(C)o3)=C(O)C(=O)N2c2nnc(C)s2)c1 (stereo not given),inactive
10,CC(=O)OCC(COC(C)=O)OC(C)=O,inactive
11,Cc1nc2cccnc2nc1C,inactive
12,O=C(NNC(=S)NC(=O)c1cn(-c2ccccc2)nc1-c1ccccc1)c1ccncc1,-5.25 (active)
13,Cc1ccc(-c2csc(C(C#N)=C(O)CN3CCN(C(=O)c4ccco4)CC3)n2)cc1,inactive
14,CC(Sc1nnnn1C1CCCCC1)C(=O)O (stereo not given),inactive
15,CCOC(=O)CSc1nnc(CNC(=O)Cc2ccccc2)n1-c1ccccc1OC,inactive
16,Cc1cc(OC(=O)c2ccc(Cl)cc2)cc(=O)n1C,inactive
17,C=CCSc1nnc(N2C(=O)C(O)=C(C(=O)c3ccco3)C2c2ccc(F)cc2)s1 (stereo not given),-5.81 (active)
18,CC(=O)OCC1(O)CC23CCC4c5ccoc5CCC4(C)C2CCC1C3 (stereo not given),-17.2 (active)
19,COC(=O)Cc1c(-c2[nH]c3ccccc3c2CC(=O)OC)[nH]c2ccccc12,inactive
20,CC(OC(=O)CCCc1c[nH]c2ccccc12)C(=O)Nc1ccc(S(N)(=O)=O)cc1 (stereo not given),inactive
21,O=C(Oc1ccccc1)Oc1ccc2c(c1)oc(=O)c1ccccc12,inactive
22,O=C(CCNC(=O)c1ccc([N+](=O)[O-])cc1)NC1CCCCC1,inactive
23,COc1ccccc1N1CCN(C(=O)c2ccc(Cl)c(S(=O)(=O)N3CCCC3)c2)CC1,inactive
24,COc1ccc(CNC(=O)CN(Cc2ccc(Cl)cc2)S(C)(=O)=O)cc1,inactive
25,COc1ccc(COC(=O)NC(C(=O)O)c2ccccc2)cc1 (stereo not given),-15.7 (active)
26,O=C(CN1CCN(S(=O)(=O)c2cccc(Cl)c2)CC1)N1CCCCC1,inactive
27,COC1=NC2=NCCN2C(OC)=N1,inactive

row,Compound,B-score
1,CC(=O)c1cc(NC(=O)c2ccccc2)c(=O)oc1/C=C/N(C)C,-6.65 (active)
2,O=[N+]([O-])c1ccc(NS(=O)(=O)c2ccccc2)c(Cl)c1,inactive
3,CC(C)c1nc2oc3c(N4CCN(C)CC4)ncnc3c2c2c1CCC2,inactive
4,Cc1ccc(C(=O)NC(=S)NCc2cccnc2)cc1,inactive
5,Cc1ccc(S(=O)(=O)NC(C(=O)N2CCOCCOCCOCCOCC2)c2ccccc2)cc1 (stereo not given),inactive
6,COc1ccc(C(=O)OCC(=O)NCCCc2ccccc2)cc1OC,inactive
7,COc1ccc(OC)c(Nc2nc3ccccc3n3cnnc23)c1,inactive
8,C=C(Cl)COC(=O)C1C2C=CC(C2)C1C(=O)O (stereo not given),inactive
9,CC(C)N(Cc1nnc(-c2ccc(Cl)cc2)o1)C(=O)C1=COCCO1,inactive
10,O=C(c1ccc(Cl)c(S(=O)(=O)N2CCCCC2)c1)N1CCCCCC1,inactive
11,CCCC(C(=O)n1nc(C)cc1C)C(NS(=O)(=O)c1ccc(C)cc1)c1ccccc1 (stereo not given),-8.83 (active)
12,COc1cc(NC(=S)NCc2ccc(S(N)(=O)=O)cc2)cc(OC)c1,inactive
13,CCOC(=O)CNC(=O)CN1C(=O)CCSc2ccccc21,inactive
14,O=C(CCl)N(Cc1cccc([N+](=O)[O-])c1)c1cccc(Cl)c1,inactive
15,CCCS(=O)(=O)N1CCCC(C(=O)NCc2ccco2)C1 (stereo not given),inactive
16,Nc1ccc2c(c1)C(=Cc1cccnc1)c1ccccc1-2,inactive
17,O=C(c1ccc(OC2CCN(C/C=C/c3ccc(F)cc3)CC2)cc1)N1CCCCC1,inactive
18,Cc1ccc(CN2CCN(Cc3ccccc3-c3ccco3)CC2CCO)o1 (stereo not given),inactive
19,CCn1c(SCC(=O)Nc2ccc3c(c2)OCCO3)nnc1C(C)C,inactive
20,Cc1ccc(-c2nn(-c3ccccc3)cc2C(=O)NC2CCC(O)CC2)cc1 (stereo not given),inactive
21,CCn1ccnc1CN(C)Cc1nc(-c2ccc3c(c2)OCO3)no1,inactive
22,COc1cccc(N2CCN(CC(=O)Nc3ccnn3C3CCCC3)CC2)c1,-41.6 (active)
23,C=CCC1=C/C(=C\c2c(N)n3nc(CC(=O)N4CCOCC4)sc3nc2=O)C=C(OC)C1=O,inactive
24,COc1ccc(-c2ccnc(SCC(=O)N3CCOCC3)n2)cc1,inactive
